The structures appear in SMILES notation. Values joined by “and” are separate entries in the source; they are usually repeats but may differ in a detail not shown here. Equal entries are not always repeated. Inconclusive results are not listed. Active and inactive are the calls of the source. Calls come from the whole dose curve; as a rule, active = well fitted cell-killing curve with a large enough effect; inconclusive = small, poorly fitted or top-dose-only effect, or effect the other way; inactive = no such curve, though single readings can be large or run the other way.
Potency is the fitted concentration of half-maximal effect.

One test is described as follows: Viability qHTS for spleen associated tyrosine kinase inhibitor (SYKi) naive MV4-11 cells (AID 1963823). Note: nearly all actives have a fitted effect of over 40% in size. The following applies: MV4-11 AML viability, CellTiter-Glo luminescence, 72 h; series mostly up to 45 µM; viability (% of control): at the top concentration. The essentials:
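In this viability screen, compounds acted on SYK inhibitor naive MV4-11 cells for three days (72 hr, 37 C). Remaining viable cells were measured by CellTiter-Glo luminescence following a 10 min room-temperature development.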
A general note: qHTS replaces the single test concentration by a dilution series.
In the case of `CC(=O)OCC(CCn1cnc2cnc(N)nc21)COC(C)=O`, the “viability (% of control)” value is 84.8% (inactive).
`CNC(=O)c1ccc2cc(C3(O)CCn4cncc43)ccc2c1` (stereo not given): the “viability (% of control)” value is 85.4% (inactive).
The same measure, in the same setting: as for `COc1ncc(-c2ccc3c(Nc4cc(Oc5cc(F)cc(F)c5)cc(C(=O)O)c4)c(S(=O)(=O)NC4CC4)cnc3c2)c(OC)n1`, the figure is 57.5% (inactive).
Consider `Cc1cc(C(C)Nc2ccccc2)c2nc(N3CCOCC3)cc(=O)n2c1` (stereo not given), for which the Potency is 9.2 µM (active) and 5.9 µM (active).
Regarding `O=C1CCC[C@@H]2[C@H]3CCC[N+]4([O-])CCC[C@@H](CN12)[C@@H]34` (stereo not given in full), the “viability (% of control)” value was 80.6% (inactive).
Same read-out and setting: as for `CN(CCOc1ccc(NS(C)(=O)=O)cc1)CCc1ccc(NS(C)(=O)=O)cc1`, the figure is 90.7% (inactive).
For the compound `CC[C@@H]([C@H](C)O)n1ncn(-c2ccc(N3CCN(c4ccc(OCC5CO[C@@](Cn6cncn6)(c6ccc(F)cc6F)C5)cc4)CC3)cc2)c1=O` (stereo not given in full), the Potency is 5.9 µM (active).
Same read-out and setting: as for `O=C(c1ccc(F)cc1)C1CCN(CCn2c(=O)[nH]c3ccccc3c2=O)CC1`, the entry is “inactive”.
For the compound `CC(O)C1C(=O)N2C(C(=O)O)=C(SC3CNC(C(=O)N(C)C)C3)C(C)C12` (stereo not given), the “viability (% of control)” value is 86.5% (inactive).
For the compound `COc1ccc(F)c(F)c1C(=O)c1cnc(NC2CCN(S(C)(=O)=O)CC2)nc1N`, the Potency was 0.651 µM (active).
On the same count and under the same terms, as for `COc1ccc2c(Oc3ccc(NC(=O)c4c(C)n(CC(C)(C)O)n(-c5ccccc5)c4=O)cc3F)ccnc2c1`, the figure is 0.0934 µM (active).
`CC1CNc2c(cccc2S(=O)(=O)N[C@@H](CCCN=C(N)N)C(=O)N2CC[C@@H](C)C[C@@H]2C(=O)O)C1` (stereo not given in full): the “viability (% of control)” value was 89.6% (inactive).
In the case of `Cc1cnc(Nc2ccc(OCCN3CCCC3)cc2)nc1Nc1cccc(S(=O)(=O)NC(C)(C)C)c1`, the Potency is 146 nM (active) and 186 nM (active).
Still for that read-out and setting: as for `CCCCN(CCCC)CCC(O)c1cc2c(Cl)cc(Cl)cc2c2cc(C(F)(F)F)ccc12` (stereo not given), the figure is 10.6 µM (active); as for `CCn1c(-c2nonc2N)nc2cncc(CNC3CCNCC3)c21`, 2.91 µM (active) and 2.95 µM (active).
Same read-out and setting: as for `NCCS(=O)(=O)O`, the entry is “inactive”.
In the case of `C[C@@H](NCCCc1cccc(C(F)(F)F)c1)c1cccc2ccccc12`, the Potency is 10.6 µM (active).
Same read-out and setting: as for `COc1ccc2[nH]cc(CCNC(C)=O)c2c1`, the entry is “inactive”; as for `CCCOc1ccc(C(=O)OCCN(CC)CC)cc1N`, “inactive”; as for `NCCc1cnc[nH]1`, 13.3 µM (active).
Same read-out and setting: as for `CC1CCN(c2cc(N3CCN(C)CC3)ccc2NC(=O)c2cc(C#N)c[nH]2)CC1`, the figure is 5.25 µM (active).
With `COc1ccc([C@@H]2CNC(=O)C2)cc1OC1CCCC1`, the “viability (% of control)” value was 55.7% (inactive).
For the compound `CN1CC[C@@H](c2c(O)cc(O)c3c(=O)cc(-c4ccccc4Cl)oc23)[C@@H](O)C1`, the Potency is 0.525 µM (active).
Turning to `Nc1ncnc2c1ncn2[C@@H]1O[C@H](CO)[C@@H](O)[C@@H]1O`, the “viability (% of control)” value is 80.4% (inactive).
Consider `Cc1c(-c2ccnn2C)cc(C(=O)NCc2ccc(S(C)(=O)=O)cn2)c(=O)n1-c1cccc(C(F)(F)F)c1`, for which the Potency result was “inactive”.
Same read-out and setting: as for `COC(=O)Nc1cc(Nc2cc(NC3CC3)c3ncc(C#N)n3n2)c(Cl)c(N2CCN(C)CC2)c1`, the figure is 0.417 µM (active).
On the same count and under the same terms, as for `Cc1cc(Nc2ncnc3ccc(-c4ccc(CNCCS(C)(=O)=O)o4)cc23)ccc1Oc1ccn2ncnc2c1`, the figure is 11.8 µM (active); as for `O[C@@H](COc1cccc2ncccc12)CN1CCN(C2c3ccccc3[C@@H]3[C@H](c4ccccc42)C3(F)F)CC1` (stereo not given in full), 5.9 µM (active) and 9.2 µM (active); as for `CC1=CC(=O)c2ccccc2C1=O`, 7.42 µM (active).
Still for that read-out and setting: as for `CN(C)c1nc(N(C)C)nc(N(C)C)n1`, the entry is “inactive”.
On to `CNCc1ccc(-c2[nH]c3cc(F)cc4c3c2CCNC4=O)cc1`, for which the Potency is 13 µM (active) and 16.6 µM (active).
Take `CC(NCCc1ccc(O)cc1)C(O)c1ccc(O)cc1` (stereo not given): the “viability (% of control)” value was 51.9% (inactive).
For `CN1CCN(Cc2ccc(NC(=O)Nc3ccc(Oc4cc(NC(=O)C5CC5)ncn4)cc3)cc2C(F)(F)F)CC1`, the “viability (% of control)” value was 3.58% (inactive).
On to `CC(C)C[C@H](NC(=O)[C@@H](NC(=O)c1cccc(-c2ccccc2)n1)[C@@H](C)O)B(O)O`, for which the Potency was 14.6 nM (active) and 25.7 nM (active).
Same read-out and setting: as for `Cc1nc(N)ncc1-c1nc(N2CCOCC2)c2sc(C(C)(C)O)cc2n1`, the figure is 2.59 µM (active) and 3.32 µM (active).
Regarding `Cn1cnc2c(F)c(Nc3ccc(Br)cc3Cl)c(C(=O)NOCCO)cc21`, the Potency was 0.296 µM (active).
`COC(=O)N1CC2(CC2)C[C@H](C(=O)NO)[C@H]1C(=O)N1CCN(c2ccccc2)CC1`: the “viability (% of control)” value is 73% (inactive).
As to `CN1CCC(COc2cnc(-c3cccc(Cn4nc(-c5cccc(C#N)c5)ccc4=O)c3)nc2)CC1`, the Potency was 7.42 µM (active) and 8.2 µM (active).
`Oc1ccc(-c2nc(-c3ccc(F)cc3)c(-c3ccncc3)[nH]2)cc1`: the Potency is 9.34 µM (active).
Still for that read-out and setting: as for `CCN(CC)CCNC(=O)c1ccc2nc(-c3ccccc3)c(-c3ccc(CN4CCC(n5c(=O)[nH]c6ccccc65)CC4)cc3)nc2c1`, the figure is 2.06 µM (active) and 3.32 µM (active).

The nature of another test: Viability qHTS for spleen associated tyrosine kinase inhibitor (SYKi) drug resistant MV4-11 cells (AID 1963824). Note: nearly all actives have a fitted effect of over 35% in size. The following applies: SYKi-resistant MV4-11 viability, CellTiter-Glo, 72 h; series mostly up to 45 µM; viability, % of control: at the top concentration. The essentials:
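SYK-inhibitor-resistant MV4-11 AML cells were seeded at 500 per well onto compound and cultured 72 hours (37 °C, 5% CO2). CellTiter-Glo was then added, and after 10 min at room temperature, luminescence gave viability.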
Consider `CC(=O)OCC(CCn1cnc2cnc(N)nc21)COC(C)=O`, for which the “viability, % of control” value is 106% (inactive).
Same read-out and setting: as for `CNC(=O)c1ccc2cc(C3(O)CCn4cncc43)ccc2c1` (stereo not given), the figure is 84.5% (inactive).
`COc1ncc(-c2ccc3c(Nc4cc(Oc5cc(F)cc(F)c5)cc(C(=O)O)c4)c(S(=O)(=O)NC4CC4)cnc3c2)c(OC)n1`: the “viability, % of control” value is 77.8% (inactive).
Turning to `Cc1cc(C(C)Nc2ccccc2)c2nc(N3CCOCC3)cc(=O)n2c1` (stereo not given), the Potency is 10.3 µM (active) and 9.34 µM (active).
As to `O=C1CCC[C@@H]2[C@H]3CCC[N+]4([O-])CCC[C@@H](CN12)[C@@H]34` (stereo not given in full), the “viability, % of control” value is 93.7% (inactive).
As for `CN(CCOc1ccc(NS(C)(=O)=O)cc1)CCc1ccc(NS(C)(=O)=O)cc1`, the Potency entry is “inactive”.
Regarding `CC[C@@H]([C@H](C)O)n1ncn(-c2ccc(N3CCN(c4ccc(OCC5CO[C@@](Cn6cncn6)(c6ccc(F)cc6F)C5)cc4)CC3)cc2)c1=O` (stereo not given in full), the Potency is 4.17 µM (active).
On the same count and under the same terms, as for `O=C(c1ccc(F)cc1)C1CCN(CCn2c(=O)[nH]c3ccccc3c2=O)CC1`, the figure is 16.8 µM (active).
Take `CC(O)C1C(=O)N2C(C(=O)O)=C(SC3CNC(C(=O)N(C)C)C3)C(C)C12` (stereo not given): the “viability, % of control” value is 88.3% (inactive).
For the compound `COc1ccc(F)c(F)c1C(=O)c1cnc(NC2CCN(S(C)(=O)=O)CC2)nc1N`, the Potency is 580 nM (active) and 742 nM (active).
For the compound `COc1ccc2c(Oc3ccc(NC(=O)c4c(C)n(CC(C)(C)O)n(-c5ccccc5)c4=O)cc3F)ccnc2c1`, the Potency is 0.148 µM (active).
For `CC1CNc2c(cccc2S(=O)(=O)N[C@@H](CCCN=C(N)N)C(=O)N2CC[C@@H](C)C[C@@H]2C(=O)O)C1` (stereo not given in full), the “viability, % of control” value was 103% (inactive).
`Cc1cnc(Nc2ccc(OCCN3CCCC3)cc2)nc1Nc1cccc(S(=O)(=O)NC(C)(C)C)c1`: the Potency was 366 nM (active) and 417 nM (active).
As to `CCCCN(CCCC)CCC(O)c1cc2c(Cl)cc(Cl)cc2c2cc(C(F)(F)F)ccc12` (stereo not given), the Potency was 8.41 µM (active).
As for `CCn1c(-c2nonc2N)nc2cncc(CNC3CCNCC3)c21`, the Potency was 7.31 µM (active) and 5.25 µM (active).
On the same count and under the same terms, as for `NCCS(=O)(=O)O`, the entry is “inactive”; as for `C[C@@H](NCCCc1cccc(C(F)(F)F)c1)c1cccc2ccccc12`, 13.3 µM (active) and 7.42 µM (active).
The same measure, in the same setting: as for `COc1ccc2[nH]cc(CCNC(C)=O)c2c1`, the entry is “inactive”; as for `CCCOc1ccc(C(=O)OCCN(CC)CC)cc1N`, “inactive”.
Take `NCCc1cnc[nH]1`: the “viability, % of control” value is 79.7% (inactive).
Turning to `CC1CCN(c2cc(N3CCN(C)CC3)ccc2NC(=O)c2cc(C#N)c[nH]2)CC1`, the Potency is 11.8 µM (active).
As to `COc1ccc([C@@H]2CNC(=O)C2)cc1OC1CCCC1`, the “viability, % of control” value is 76% (inactive).
Regarding `CN1CC[C@@H](c2c(O)cc(O)c3c(=O)cc(-c4ccccc4Cl)oc23)[C@@H](O)C1`, the Potency was 0.296 µM (active).
For the compound `Nc1ncnc2c1ncn2[C@@H]1O[C@H](CO)[C@@H](O)[C@@H]1O`, the “viability, % of control” value is 89.7% (inactive).
`Cc1c(-c2ccnn2C)cc(C(=O)NCc2ccc(S(C)(=O)=O)cn2)c(=O)n1-c1cccc(C(F)(F)F)c1`: the Potency entry is “inactive”.
On the same count and under the same terms, as for `COC(=O)Nc1cc(Nc2cc(NC3CC3)c3ncc(C#N)n3n2)c(Cl)c(N2CCN(C)CC2)c1`, the figure is 0.662 µM (active).
Take `Cc1cc(Nc2ncnc3ccc(-c4ccc(CNCCS(C)(=O)=O)o4)cc23)ccc1Oc1ccn2ncnc2c1`: the Potency was 11.6 µM (active) and 18.6 µM (active).
Same read-out and setting: as for `O[C@@H](COc1cccc2ncccc12)CN1CCN(C2c3ccccc3[C@@H]3[C@H](c4ccccc42)C3(F)F)CC1` (stereo not given in full), the figure is 6.61 µM (active) and 9.2 µM (active).
On the same count and under the same terms, as for `CC1=CC(=O)c2ccccc2C1=O`, the figure is 4.68 µM (active).
The same measure, in the same setting: as for `CN(C)c1nc(N(C)C)nc(N(C)C)n1`, the entry is “inactive”.
With `CNCc1ccc(-c2[nH]c3cc(F)cc4c3c2CCNC4=O)cc1`, the Potency was 20.6 µM (active) and 14.8 µM (active).
For `CC(NCCc1ccc(O)cc1)C(O)c1ccc(O)cc1` (stereo not given), the “viability, % of control” value is 72.7% (inactive).
For `CN1CCN(Cc2ccc(NC(=O)Nc3ccc(Oc4cc(NC(=O)C5CC5)ncn4)cc3)cc2C(F)(F)F)CC1`, the “viability, % of control” value was 3.77% (inactive).
In the case of `CC(C)C[C@H](NC(=O)[C@@H](NC(=O)c1cccc(-c2ccccc2)n1)[C@@H](C)O)B(O)O`, the Potency was 0.0204 µM (active).
Turning to `Cc1nc(N)ncc1-c1nc(N2CCOCC2)c2sc(C(C)(C)O)cc2n1`, the Potency was 3.66 µM (active) and 5.9 µM (active).
On the same count and under the same terms, as for `Cn1cnc2c(F)c(Nc3ccc(Br)cc3Cl)c(C(=O)NOCCO)cc21`, the figure is 668 nM (active) and 164 nM (active) and 468 nM (active).
Turning to `COC(=O)N1CC2(CC2)C[C@H](C(=O)NO)[C@H]1C(=O)N1CCN(c2ccccc2)CC1`, the “viability, % of control” value was 77.4% (inactive).
Take `CN1CCC(COc2cnc(-c3cccc(Cn4nc(-c5cccc(C#N)c5)ccc4=O)c3)nc2)CC1`: the Potency was 7.42 µM (active) and 13 µM (active).
Turning to `Oc1ccc(-c2nc(-c3ccc(F)cc3)c(-c3ccncc3)[nH]2)cc1`, the Potency is 8.33 µM (active).
On the same count and under the same terms, as for `CCN(CC)CCNC(=O)c1ccc2nc(-c3ccccc3)c(-c3ccc(CN4CCC(n5c(=O)[nH]c6ccccc65)CC4)cc3)nc2c1`, the figure is 2.59 µM (active) and 3.32 µM (active).

Values taken from PubChem BioAssay (NCATS).
